Consider 13 compounds from PubChem BioAssay (EPA / NIEHS).

The target in test [1] is Nuclear receptor subfamily 4 group A member 2 (Homo sapiens) (UniProt P43354). Nature of the test: ATG_NURR1_TRANS: Attagene TRANS-FACTORIAL HepG2 Assay for human Nuclear Receptor Related Protein 1 (NURR1) (AID 2282985). The conditions noted are these: HepG2 Attagene TRANS reporter, mRNA readout. The essentials: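 Chimeric NR-Gal4 proteins were expressed in human HepG2 cells bearing GAL4-UAS reporter units, and induced reporter mRNA was quantified 24 h post-dosing by RT-PCR and capillary electrophoresis.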

Test [2] has as its target human Peroxisome Proliferator-activated Receptor alpha (PPARa), PPARA (gene 5465) (UniProt Q07869). The test can be described thus: ATG_PPARa_TRANS: Attagene TRANS-FACTORIAL HepG2 Assay for human Peroxisome Proliferator-activated Receptor alpha (PPARa) (AID 2283001). The essentials:
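Exposure: 24 h, transiently transfected HepG2 cells. Endpoint: GAL4-UAS reporter mRNA, RT-PCR with capillary electrophoresis fluorescence. Baseline: DMSO; increases fitted.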

In test [3] the target is human Peroxisome Proliferator-activated Receptor delta (PPARd), PPARD (gene 5467) (UniProt Q03181). Nature of the test: ATG_PPARd_TRANS: Attagene TRANS-FACTORIAL HepG2 Assay for human Peroxisome Proliferator-activated Receptor delta (PPARd) (AID 2283002). Put shortly: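 HepG2 cells transiently transfected with multiplexed GAL4-UAS reporter units and exogenous chimeric NR-Gal4 proteins; 24 h compound exposure. Reporter mRNA measured by RT-PCR, 6-FAM labelling, HpaI digestion and capillary electrophoresis; gain of signal versus DMSO.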

Test [4] concerns the target Nuclear receptor subfamily 1 group I member 2 (Homo sapiens) (UniProt O75469). The test can be described thus: ATG_PXR_TRANS: Attagene TRANS-FACTORIAL HepG2 Assay for human Pregnane X Receptor (PXR) (AID 2283008). The essentials: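 Multiplexed TRANS reporter panel in HepG2; this component tracks PXR-Gal4-driven reporter mRNA after 24 h dosing, measured by RT-PCR with capillary electrophoresis fluorescence, fitted against DMSO.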

The target in test [5] is human RAR-related Orphan Receptor beta (RORb), RORB (gene 6096) (UniProt Q92753). Nature of the test: ATG_RORb_TRANS: Attagene TRANS-FACTORIAL HepG2 Assay for human RAR-related Orphan Receptor beta (RORb) (AID 2283010). The essentials:
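HepG2, transient MRTU transfection (GAL4-UAS reporters, exogenous NR-Gal4 chimeras); 24 h compound exposure; total RNA → RT-PCR → 6-FAM primer extension → HpaI digest → CE fluorescence. Positive direction vs DMSO baseline.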

Test [6] has as its target human Vitamin D Receptor (VDR), VDR (gene 7421) (UniProt P11473). The test can be described thus: ATG_VDR_TRANS: Attagene TRANS-FACTORIAL HepG2 Assay for human Vitamin D Receptor (VDR) (AID 2283022). The essentials: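 RT-PCR/capillary electrophoresis read-out of reporter mRNA induction in transiently transfected HepG2; 24 h dosing; chimeric NR-Gal4 (TRANS format); gain-of-signal fit against DMSO baseline.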

Test [7] is described as follows: TOX21_p53_BLA_p3_viability: Viability Assessment in the Tox21 HCT-116 p53 Agonism Beta-lactamase Assay, Phase 3 (AID 2283593).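 Also: cells exposed to compound for 16 h before reading.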 Put shortly: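 HCT-116 cells (4000/well) rested 5 h at 37C, then got DMSO compounds by pin tool (217-fold dilution) for 16 h at 37C, 5% CO2. After the bla read, CellTiter-Glo was added and luminescence read at 30 min, room temperature.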

Test [8] is described as follows: ATG_M_19_TRANS: Attagene TRANS-FACTORIAL HepG2 Assay for M19 Transcription Factor (Internal Marker) (AID 2282974). The conditions noted are these: HepG2 Attagene TRANS-FACTORIAL M19 internal marker reporter. Put shortly:
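Cells: human HepG2, transiently transfected with multiplexed reporter transcription units. Exposure: 24 h. Detection: RT-PCR of reporter mRNA with capillary electrophoresis. Analysis: gain-of-signal vs DMSO.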

For test [9], the target named is Oxysterols receptor LXR-alpha (Homo sapiens) (UniProt Q13133). The test can be described thus: ATG_LXRa_TRANS: Attagene TRANS-FACTORIAL HepG2 Assay for human Liver X Receptor alpha (LXRa) (AID 2282980). As to conditions: HepG2 Attagene TRANS reporter, LXRa transactivation. The essentials:
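Read-out: reporter transcript levels by RT-PCR plus capillary electrophoresis, fluorescence intensity. Transiently transfected HepG2, exogenous NR-GAL4 chimera, GAL4-UAS reporters; 24 h compound exposure. Activity = increase over DMSO negative control.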

The nature of test [10]: ATG_NF_kB_CIS: Attagene CIS-FACTORIAL HepG2 Assay for human Nuclear Factor Kappa B (NF-kB) (AID 2282991; active = hit-call score of the fitted dose curve at least 0.9, where 1 is the maximum; inactive = score below 0.9). As to conditions: HepG2 Attagene cis-factorial NF-kB reporter mRNA; actives raise or lower the signal. Put shortly: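 Endogenous transcription factor activity in HepG2 was captured via cis-regulated reporter constructs; after 24 h dosing, reporter mRNA was reverse-transcribed, amplified, fluorescently labelled and sized by capillary electrophoresis, with activity fitted bidirectionally relative to DMSO.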

Test [11] has as its target human RAR-related Orphan Receptor gamma (RORg), RORC (gene 6097) (UniProt P51449). The test can be described thus: ATG_RORg_TRANS: Attagene TRANS-FACTORIAL HepG2 Assay for human RAR-related Orphan Receptor gamma (RORg) (AID 2283011).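 As to AC50: potency for induction of reporter transcripts above DMSO so activators.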 The essentials: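 Transient MRTU transfection of HepG2 (TRANS format, exogenous NR-Gal4 chimera). 24 h dosing. Total RNA → oligo(dT) RT → PCR → 6-FAM labelling → HpaI cut → CE. Gain vs DMSO.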

For test [12], the target named is Retinoic acid receptor RXR-alpha (Homo sapiens) (UniProt P19793). The test can be described thus: ATG_RXRa_TRANS: Attagene TRANS-FACTORIAL HepG2 Assay for human Retinoid X Receptor alpha (RXRa) (AID 2283012). Put shortly: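 Read-out: fluorescent reporter-transcript fragments quantified by capillary electrophoresis after RT-PCR. Transiently transfected HepG2 cells carrying GAL4-UAS reporters and NR-GAL4 chimeras were exposed to chemical for 24 h; activity scored as increase over DMSO.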

A short description of test [13]: ATG_XTT_Cytotoxicity: Cytotoxicity Assessment in the Attagene TRANS-FACTORIAL HepG2 Assay (AID 2283584). The essentials:
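XTT readout of cell number in transfected HepG2 cells, 24 h post-dosing; DMSO serves as negative control and baseline, with activity taken as loss of viability signal.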

A short description of test [14]: CCTE_Harrill_HTTr_Viability_MCF7: CCTE's 6-hour Cell Viability Assessment for the High-Throughput Transcriptomics (HTTr) Platform, in MCF-7 cells cultured in DMEM + 10% fetal bovine serum, Harrill Lab (AID 2284010; active = hit-call score of the fitted dose curve at least 0.9, where 1 is the maximum; inactive = score below 0.9). Put shortly: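 PI exclusion, high-content imaging; 8-pt dilution series, 6 h exposure; bidirectional fit vs DMSO (neg. ctrl/baseline); gain of signal = loss of membrane integrity.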

Test [15] can be described thus: CCTE_Harrill_HTTr_Apoptosis_MCF7: CCTE's 6-hour Apoptosis Assessment for the High-Throughput Transcriptomics (HTTr) Platform, in MCF-7 cells cultured in DMEM + 10% fetal bovine serum, Harrill Lab (AID 2284011; active = hit-call score of the fitted dose curve at least 0.9, where 1 is the maximum; inactive = score below 0.9). The essentials:
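Read-out: CellEvent Caspase 3/7 Green signal by high content imaging, gain-of-signal indicating apoptosis. MCF-7 cells, DMEM + 10% FBS, eight-point dilution series, 6 h exposure. Curves fitted bidirectionally relative to DMSO negative control.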

Test [16] has as its target Nuclear receptor subfamily 1 group I member 3 (Homo sapiens) (UniProt Q14994). Nature of the test: ATG_CAR_TRANS: Attagene TRANS-FACTORIAL HepG2 Assay for human Constitutive Androstane Receptor (CAR) (AID 2282969).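 Also: activators raise reporter mRNA above DMSO so AC50 marks induction.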 As to conditions: HepG2 Attagene TRANS-FACTORIAL CAR reporter. The essentials: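 Steps: transient transfection of HepG2 with multiple GAL4-UAS reporter units; 24 h compound incubation; RNA isolation, RT-PCR, 6-FAM primer extension, HpaI digest; capillary electrophoresis. Gain-of-signal relative to DMSO negative control.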

Test [17] concerns the target Retinoic acid receptor alpha (Homo sapiens) (UniProt P10276). Nature of the test: ATG_DR5_RAR_CIS: Attagene CIS-FACTORIAL HepG2 Assay for human Retinoic Acid Receptor Alpha (RARE), DR5 submotif (AID 2282934; active = hit-call score of the fitted dose curve at least 0.9, where 1 is the maximum; inactive = score below 0.9;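 as to AC50: reporter responds to endogenous RAR alpha beta and gamma in HepG2 not RARA alone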). The conditions noted are these: HepG2 Attagene cis-factorial RARE DR5 reporter, mRNA; actives raise or lower the signal. Put shortly:
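HepG2 cells transiently transfected with multiplexed reporter units under cis (DR5 RARE) promoters, so endogenous transcription factor activity is measured. After 24 h compound exposure, reporter mRNA is quantified by RT-PCR with fluorescent labelling and capillary electrophoresis; bidirectional fitting versus DMSO.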

Test [18] can be described thus: ATG_PPRE_CIS: Attagene CIS-FACTORIAL HepG2 Assay for human Peroxisome Proliferator-activated Response Element (PPRE) (AID 2282958; active = hit-call score of the fitted dose curve at least 0.9, where 1 is the maximum; inactive = score below 0.9). The conditions noted are these: HepG2 PPRE cis-element reporter, Attagene transcription factor profiling; actives raise or lower the signal. The essentials: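 Cells are first transfected transiently with the multiplexed reporter library, then dosed for 24 h. Total RNA is reverse-transcribed, amplified, fluorescently end-labeled and HpaI-cut before capillary electrophoresis; activity is fitted bidirectionally against DMSO controls.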

Test [19] has as its target Glucocorticoid receptor (Homo sapiens) (UniProt P04150). Nature of the test: ATG_GR_TRANS: Attagene TRANS-FACTORIAL HepG2 Assay for human Glucocorticoid Receptor (GR) (AID 2282978).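 Also: activators score as hits since higher reporter transcript over DMSO is fitted.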 The conditions noted are these: HepG2 Attagene TRANS GR reporter, mRNA transcription. Put shortly: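 In this trans-factorial format, exogenous NR-GAL4 chimeric proteins in transfected HepG2 cells regulate GAL4-UAS reporter transcription. After 24 h treatment, reporter mRNA induction relative to DMSO is read by RT-PCR and capillary electrophoresis.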

For test [20], the target named is Bile acid receptor (Homo sapiens) (UniProt Q96RI1). Nature of the test: ATG_IR1_CIS: Attagene CIS-FACTORIAL HepG2 Assay for human Nuclear Receptor Subfamily 1 Group H Member 4 (NR1H4), IR1 submotif (AID 2282946; active = hit-call score of the fitted dose curve at least 0.9, where 1 is the maximum; inactive = score below 0.9). The conditions noted are these: IR1 reporter transcription, actives raise or lower the signal. Put shortly:
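Readout: reporter transcript levels by RT-PCR with fluorescent capillary electrophoresis, from HepG2 cells transiently transfected with multiplexed cis-regulated reporters and dosed 24 h. Gain- or loss-of-signal fitted versus DMSO negative control.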

Results filed as inconclusive are left out. Calls of active or inactive are those of the source. The calls were made as follows, unless noted: active = hit-call score of the fitted dose curve at least 0.9, where 1 is the maximum; inconclusive = response in the unintended direction; inactive = score below 0.9.

Sequence of Retinoic acid receptor alpha (Homo sapiens) (P10276 whole entry, looked up): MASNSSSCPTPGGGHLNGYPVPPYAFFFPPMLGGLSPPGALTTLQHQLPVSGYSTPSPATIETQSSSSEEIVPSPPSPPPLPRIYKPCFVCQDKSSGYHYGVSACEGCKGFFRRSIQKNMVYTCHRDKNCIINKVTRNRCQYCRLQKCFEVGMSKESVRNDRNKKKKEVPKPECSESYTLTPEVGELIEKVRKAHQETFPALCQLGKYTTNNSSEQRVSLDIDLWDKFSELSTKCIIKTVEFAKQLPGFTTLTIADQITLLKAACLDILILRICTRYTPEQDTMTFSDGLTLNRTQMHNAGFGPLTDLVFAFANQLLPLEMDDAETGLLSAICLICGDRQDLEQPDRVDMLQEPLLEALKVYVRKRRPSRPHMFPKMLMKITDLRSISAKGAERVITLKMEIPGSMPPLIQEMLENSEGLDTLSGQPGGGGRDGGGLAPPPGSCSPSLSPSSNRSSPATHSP
Sequence of Bile acid receptor (Homo sapiens) (Q96RI1 whole entry, looked up): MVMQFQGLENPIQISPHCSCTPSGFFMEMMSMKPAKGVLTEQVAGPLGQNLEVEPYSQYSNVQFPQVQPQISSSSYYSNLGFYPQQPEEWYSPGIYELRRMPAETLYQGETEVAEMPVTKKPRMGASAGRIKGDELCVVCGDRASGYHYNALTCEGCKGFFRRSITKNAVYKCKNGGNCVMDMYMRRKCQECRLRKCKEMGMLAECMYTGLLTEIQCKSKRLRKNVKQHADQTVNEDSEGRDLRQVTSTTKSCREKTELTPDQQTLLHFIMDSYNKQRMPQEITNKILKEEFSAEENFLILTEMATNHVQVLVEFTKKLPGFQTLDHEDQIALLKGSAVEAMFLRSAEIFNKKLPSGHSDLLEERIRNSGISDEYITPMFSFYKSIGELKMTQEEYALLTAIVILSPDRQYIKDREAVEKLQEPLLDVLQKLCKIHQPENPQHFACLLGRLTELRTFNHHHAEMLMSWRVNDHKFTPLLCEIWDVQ
Sequence of human Peroxisome Proliferator-activated Receptor alpha (PPARa), PPARA (gene 5465) (Q07869 whole entry, looked up, the tested form may be a part): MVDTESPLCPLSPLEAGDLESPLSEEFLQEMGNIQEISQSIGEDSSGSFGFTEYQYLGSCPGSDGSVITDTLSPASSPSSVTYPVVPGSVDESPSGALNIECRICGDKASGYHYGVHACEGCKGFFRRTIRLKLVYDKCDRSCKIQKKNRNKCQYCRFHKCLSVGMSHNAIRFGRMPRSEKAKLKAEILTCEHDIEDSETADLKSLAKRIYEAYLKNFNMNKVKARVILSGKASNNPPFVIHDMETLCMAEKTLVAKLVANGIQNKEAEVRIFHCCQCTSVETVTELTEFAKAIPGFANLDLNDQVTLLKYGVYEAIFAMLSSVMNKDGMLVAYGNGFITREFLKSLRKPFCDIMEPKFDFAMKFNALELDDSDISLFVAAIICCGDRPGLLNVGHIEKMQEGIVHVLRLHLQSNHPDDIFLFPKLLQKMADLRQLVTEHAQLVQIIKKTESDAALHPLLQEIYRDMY
Sequence of Nuclear receptor subfamily 1 group I member 3 (Homo sapiens) (Q14994 whole entry, looked up, the tested form may be a part): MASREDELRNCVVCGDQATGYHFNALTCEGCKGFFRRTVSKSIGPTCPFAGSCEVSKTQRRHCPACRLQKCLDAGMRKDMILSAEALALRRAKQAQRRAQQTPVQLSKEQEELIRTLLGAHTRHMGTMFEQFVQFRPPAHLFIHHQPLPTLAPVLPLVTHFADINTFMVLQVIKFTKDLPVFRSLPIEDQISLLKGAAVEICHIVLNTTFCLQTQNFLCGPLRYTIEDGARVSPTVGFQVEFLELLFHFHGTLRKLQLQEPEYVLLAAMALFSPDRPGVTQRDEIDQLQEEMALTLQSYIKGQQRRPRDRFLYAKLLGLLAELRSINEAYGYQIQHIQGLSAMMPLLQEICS
Sequence of Glucocorticoid receptor (Homo sapiens) (P04150 whole entry, looked up, the tested form may be a part): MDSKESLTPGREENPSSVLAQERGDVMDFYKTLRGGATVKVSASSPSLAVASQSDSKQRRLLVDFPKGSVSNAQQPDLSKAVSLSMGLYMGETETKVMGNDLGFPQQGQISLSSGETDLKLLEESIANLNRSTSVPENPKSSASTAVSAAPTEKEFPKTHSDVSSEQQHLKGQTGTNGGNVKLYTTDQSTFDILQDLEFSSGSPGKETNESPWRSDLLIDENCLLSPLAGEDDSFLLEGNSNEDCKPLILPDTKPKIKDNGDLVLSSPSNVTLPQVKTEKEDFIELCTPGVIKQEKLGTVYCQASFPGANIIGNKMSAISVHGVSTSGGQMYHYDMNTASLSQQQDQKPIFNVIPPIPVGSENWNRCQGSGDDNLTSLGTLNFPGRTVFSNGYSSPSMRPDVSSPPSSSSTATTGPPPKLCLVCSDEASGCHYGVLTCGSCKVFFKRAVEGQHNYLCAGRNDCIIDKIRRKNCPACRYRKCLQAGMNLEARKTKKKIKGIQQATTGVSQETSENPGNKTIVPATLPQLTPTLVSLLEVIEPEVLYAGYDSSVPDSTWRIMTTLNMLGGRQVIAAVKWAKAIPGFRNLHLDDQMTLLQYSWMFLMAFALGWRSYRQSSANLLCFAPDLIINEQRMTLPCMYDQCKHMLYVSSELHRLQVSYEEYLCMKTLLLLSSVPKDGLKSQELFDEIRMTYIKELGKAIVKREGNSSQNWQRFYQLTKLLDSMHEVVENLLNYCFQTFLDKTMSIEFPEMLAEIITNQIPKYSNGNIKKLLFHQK
Sequence of human RAR-related Orphan Receptor beta (RORb), RORB (gene 6096) (Q92753 whole entry, looked up, the tested form may be a part): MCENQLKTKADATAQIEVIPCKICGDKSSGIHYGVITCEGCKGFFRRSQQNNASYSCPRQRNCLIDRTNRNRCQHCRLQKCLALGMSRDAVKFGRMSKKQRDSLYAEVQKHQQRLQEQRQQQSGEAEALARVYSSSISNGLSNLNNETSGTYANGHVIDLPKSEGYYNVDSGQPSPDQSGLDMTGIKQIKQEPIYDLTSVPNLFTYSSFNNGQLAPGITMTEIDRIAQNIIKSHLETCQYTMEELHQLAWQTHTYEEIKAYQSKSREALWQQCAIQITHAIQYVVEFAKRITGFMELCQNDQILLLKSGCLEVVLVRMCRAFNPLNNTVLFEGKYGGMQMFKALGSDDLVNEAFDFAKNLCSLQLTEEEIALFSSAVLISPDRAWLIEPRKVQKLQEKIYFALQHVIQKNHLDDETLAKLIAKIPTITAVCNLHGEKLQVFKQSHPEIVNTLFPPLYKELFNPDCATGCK
Sequence of Nuclear receptor subfamily 1 group I member 2 (Homo sapiens) (O75469 whole entry, looked up, the tested form may be a part): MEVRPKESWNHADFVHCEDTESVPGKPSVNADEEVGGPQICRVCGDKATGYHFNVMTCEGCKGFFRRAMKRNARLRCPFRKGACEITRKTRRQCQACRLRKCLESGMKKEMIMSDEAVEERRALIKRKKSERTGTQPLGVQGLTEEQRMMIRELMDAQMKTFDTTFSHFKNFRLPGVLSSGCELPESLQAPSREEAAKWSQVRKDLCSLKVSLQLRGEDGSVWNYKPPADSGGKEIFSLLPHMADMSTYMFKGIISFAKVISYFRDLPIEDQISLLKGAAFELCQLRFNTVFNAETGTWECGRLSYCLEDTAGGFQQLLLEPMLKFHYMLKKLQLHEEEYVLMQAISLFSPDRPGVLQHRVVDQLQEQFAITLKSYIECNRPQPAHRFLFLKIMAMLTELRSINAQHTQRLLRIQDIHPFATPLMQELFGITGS
Sequence of human Vitamin D Receptor (VDR), VDR (gene 7421) (P11473 whole entry, looked up, the tested form may be a part): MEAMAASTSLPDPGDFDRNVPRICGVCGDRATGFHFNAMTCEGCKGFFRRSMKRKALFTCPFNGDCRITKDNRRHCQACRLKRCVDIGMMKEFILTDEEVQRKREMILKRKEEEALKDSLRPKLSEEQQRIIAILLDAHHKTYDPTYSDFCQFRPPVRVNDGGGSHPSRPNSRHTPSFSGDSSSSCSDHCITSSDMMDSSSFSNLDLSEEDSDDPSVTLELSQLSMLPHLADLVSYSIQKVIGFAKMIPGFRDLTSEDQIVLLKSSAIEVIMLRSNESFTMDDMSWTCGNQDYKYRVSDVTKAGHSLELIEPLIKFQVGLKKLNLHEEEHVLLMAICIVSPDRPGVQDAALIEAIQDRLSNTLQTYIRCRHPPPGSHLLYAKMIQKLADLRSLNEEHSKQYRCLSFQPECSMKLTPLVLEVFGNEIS
Sequence of human Peroxisome Proliferator-activated Receptor delta (PPARd), PPARD (gene 5467) (Q03181 whole entry, looked up, the tested form may be a part): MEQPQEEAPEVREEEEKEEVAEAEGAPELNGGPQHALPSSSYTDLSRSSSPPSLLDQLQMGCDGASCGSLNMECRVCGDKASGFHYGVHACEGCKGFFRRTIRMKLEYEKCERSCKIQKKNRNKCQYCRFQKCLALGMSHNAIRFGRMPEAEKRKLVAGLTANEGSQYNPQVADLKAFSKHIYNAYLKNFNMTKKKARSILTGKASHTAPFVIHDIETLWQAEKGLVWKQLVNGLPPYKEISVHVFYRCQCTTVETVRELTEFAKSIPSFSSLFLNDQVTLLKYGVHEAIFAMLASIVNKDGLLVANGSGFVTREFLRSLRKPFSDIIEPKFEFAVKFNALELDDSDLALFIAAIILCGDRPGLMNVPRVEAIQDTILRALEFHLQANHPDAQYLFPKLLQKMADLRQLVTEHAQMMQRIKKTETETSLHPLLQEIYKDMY
Sequence of human RAR-related Orphan Receptor gamma (RORg), RORC (gene 6097) (P51449 whole entry, looked up, the tested form may be a part): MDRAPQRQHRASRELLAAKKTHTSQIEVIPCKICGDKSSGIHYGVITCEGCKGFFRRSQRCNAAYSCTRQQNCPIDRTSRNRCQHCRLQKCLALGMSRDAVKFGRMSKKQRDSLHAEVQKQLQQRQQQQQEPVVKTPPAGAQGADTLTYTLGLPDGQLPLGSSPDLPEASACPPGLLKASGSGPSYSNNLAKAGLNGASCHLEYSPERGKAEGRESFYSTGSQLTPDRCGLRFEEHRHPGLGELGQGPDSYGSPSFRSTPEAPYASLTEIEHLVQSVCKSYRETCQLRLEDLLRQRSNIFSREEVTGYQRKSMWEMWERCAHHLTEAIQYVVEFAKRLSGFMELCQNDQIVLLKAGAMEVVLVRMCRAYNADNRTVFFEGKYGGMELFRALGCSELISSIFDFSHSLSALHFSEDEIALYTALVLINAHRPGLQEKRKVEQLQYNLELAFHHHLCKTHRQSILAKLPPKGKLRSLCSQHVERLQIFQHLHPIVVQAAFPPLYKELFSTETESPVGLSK

On to `C=CC(=O)OCCO`, for which the result in test [1], in test [2], in test [3], in [4], in [5] and in test [6] was inactive. Moreover, the compound was classed as inactive in test [7].

The term AC50 denotes the midpoint of the concentration-response curve, whichever way the signal moves. With `CC(C)(C)C(=O)CCl`, the compound was classed as inactive in test [8], in [9], in test [10], in [3], in test [4] and in test [5]. Besides, the compound was classed as inactive in test [12], in [13], in [7], in test [14] and in test [15]. Moreover, the AC50 was 135 µM (active) in test [1] and 134 µM (active) in test [11].

For `CCN(CC)C(=S)S`, the outcome in test [1], in test [3], in [5] and in test [11] was inactive. Moreover, the AC50 in [4] was 3.68 µM (active).

With `NNc1ccccc1`, the result in test [16], in test [1], in test [10], in test [2] and in [13] was inactive.

For the compound `C=CCc1ccc(OC(=O)Cc2ccccc2)c(OC)c1`, the call in test [17], in test [18], in test [16], in test [8], in [19] and in test [9] was inactive. For the same compound, the result in [1], in test [3], in [11], in test [6] and in test [13] was inactive. In addition, the AC50 in test [10] was 114 µM (active); in [4], 11.8 µM (active).

With `[N-]=[N+]=CC(=O)OC[C@H](N)C(=O)O`, the result in [17], in test [20], in test [9], in test [1], in test [10] and in test [2] was inactive. The result in test [3], in test [5], in [6], in test [13], in test [7] and in test [14] was inactive. Further, the result in test [15] was inactive.

In the case of `CC(C)(Cl)Cl`, the call in [17], in [18], in test [16], in test [8], in test [9] and in [10] was inactive. Moreover, the outcome in [2], in test [3], in test [4], in test [13], in test [7] and in test [14] was inactive. In addition, the result in test [15] was inactive.

As to `CC(O)CN(CC(C)O)CC(C)O` (stereo not drawn), the compound was classed as inactive in [17], in test [20], in test [16], in test [8], in test [19] and in test [9]. For the same compound, the call in test [5] and in test [11] was inactive.

With `S=c1[nH]c2ccccc2[nH]1`, the compound was called inactive in [17], in test [16], in [1], in test [4], in test [13] and in [7].

In the case of `CCC(=O)c1ccc(Cl)cc1`, the compound was called inactive in test [17], in [16], in test [19], in test [9], in [1] and in [3]. The outcome in [4], in [11], in test [6] and in [13] was inactive.

For `CCCCOP(=O)(O)OCCCC`, the result in test [20], in [18], in [19], in test [9], in [10] and in [2] was inactive. Besides, the result in [3] and in [4] was inactive.

Consider `C=CCO`, for which the outcome in [8], in [19], in test [10], in test [2], in [3] and in test [13] was inactive. Besides, the compound was called inactive in test [7].

`Nc1ccccc1C(=O)Oc1ccc2ccccc2c1`: the AC50 in test [17] was 173 µM (active); in test [20], 26.1 µM (active); in test [4], 48.6 µM (active); in test [12], 152 µM (active). Also, the compound was classed as inactive in test [8], in test [19], in [9], in [1], in test [6] and in test [7].
